# M1 ag: activates human CHRM1 receptor; activation, % at 3 µM; CHO-K1 hM1, Fluo-8 calcium fluorescence, agonist mode; 0% DMSO, 100% acetylcholine EC100; AID 588814; 360,000 compounds, 0.33% hits;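 active = activation above the run's mean compound activation plus 3 SD, cut at about 16% in these data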;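 also: peak over basal fluorescence ratio within a 140 s kinetic read after compound addition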
# Target sequence (P11229 whole entry, looked up): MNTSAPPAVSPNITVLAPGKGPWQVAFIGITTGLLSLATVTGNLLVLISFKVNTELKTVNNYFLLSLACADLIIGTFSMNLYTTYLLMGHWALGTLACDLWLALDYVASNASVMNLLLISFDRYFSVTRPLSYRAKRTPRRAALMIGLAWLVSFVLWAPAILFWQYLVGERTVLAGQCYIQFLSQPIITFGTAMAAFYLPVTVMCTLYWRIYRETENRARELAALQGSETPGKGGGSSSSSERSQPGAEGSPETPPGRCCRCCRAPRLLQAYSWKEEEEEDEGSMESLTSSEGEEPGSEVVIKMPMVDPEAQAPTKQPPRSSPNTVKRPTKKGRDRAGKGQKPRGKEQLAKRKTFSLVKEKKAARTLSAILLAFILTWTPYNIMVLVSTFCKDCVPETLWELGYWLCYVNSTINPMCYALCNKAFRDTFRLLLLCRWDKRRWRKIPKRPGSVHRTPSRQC
# CHO-K1 Ca antag: M1 antagonist counterscreen hit in parental CHO-K1 cells; ATP-induced calcium, Fluo-8 fluorescence; inhibition, % at 3 µM; 360,000 compounds, 0.6% hits; AID 602250;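 active = inhibition above a per-plate cutoff, the plate's mean sample inhibition plus 3 SD, cut at about 24% in these data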;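 also: 0% = DMSO plus EC80 ATP and 100% = DMSO alone without ATP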
# CHRM1 PAM: positive allosteric modulators of human M1 muscarinic receptor; P11229; CHO-K1 hM1, Fluo-8 calcium fluorescence, ACh EC20; 0% = ACh EC20, 100% = maximal ACh; 360,000 compounds, 0.088% hits; activation, % at 3 µM; in the data active = activation above about 19%, passing the limit was not always enough
# M1 antag: antagonists of human M1 muscarinic receptor; 360,000 compounds, 1.3% hits; CHO-K1 hM1, Fluo-8 calcium fluorescence, ACh EC80 antagonist; inhibition, % at 3 µM; AID 588852;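 active = percent inhibition above its own plate's cutoff, namely the mean of that plate's compound wells plus 3 SD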;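 also: peak over basal fluorescence ratio during 140 s after agonist addition; 0% = ACh EC80 plus DMSO and 100% = DMSO alone without agonist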
# M1 PAM parental: counter-screen for M1 PAMs: effect in parental CHO-K1 cells. ATP EC20, Fluo-8 calcium fluorescence; 0% at ATP EC20, 100% at ATP max. activation, % at 3 µM. 360,000 compounds, 0.02% hits;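 active = activation above the run cutoff, the mean activation of all test compounds plus 3 SD, cut at about 40% in these data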;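 also: peak over basal fluorescence ratio in a 140 s read after ATP addition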
# M1 ag parental: counter-screen for M1 agonists: effect in parental CHO-K1 cells; Fluo-8 calcium fluorescence; scaled to maximal ATP response, vehicle zero; activation, % at 3 µM; 360,000 compounds, 0.48% hits; in the data active = activation above about 15%;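 also: untransfected CHO-K1 host cells lacking M1 receptor as counterscreen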
# * marks the source's active call; other numbers are inactive results. This is a sample that favours compounds with a hit; in the whole collection about 2.3% have one here.
SMILES,M1 ag,CHO-K1 Ca antag,CHRM1 PAM,M1 antag,M1 PAM parental,M1 ag parental
CCCCN1C(=O)N(c2ccccc2Cl)C(C)(O)CC1(C)C (configuration not stated),0.0,-1.3,10.1,1.1,-11.0,0.2
CN(CC1COc2ccccc2O1)C(=O)c1ccc(Cl)c(S(=O)(=O)N2CCCCCC2)c1 (configuration not stated),-4.3,-4.8,-4.8,0.9,2.0,0.7
CN1CCN(C2Cc3ccc(F)cc3Sc3cc(F)c(Cl)cc32)CC1 (configuration not stated),-6.2,6.4,-13.7,28.7,-3.6,0.9
Cc1ccc(CCNC(=O)C2CCN(S(=O)(=O)c3c(C)nn(C)c3C)CC2)cc1,-5.0,-19.2,9.4,-10.3,17.9,1.1
CCOC(=O)c1nn(-c2ccc(F)cc2)c(=O)c2c(N)scc12,-6.0,-4.0,17.3,-6.4,20.5,0.1
O=C(C1COc2ccccc2O1)N1CCN(c2ccccc2)CC1 (configuration not stated),0.3,52.5*,-0.9,-17.2,4.7,1.5
O=C(CCC(=O)N1CCN(c2ccc(F)cc2)CC1)N1CCN(c2ccc(F)cc2)CC1,-0.9,-5.1,1.2,-8.5,8.5,6.7
O=C(CN1C(=O)NC2(CCc3ccccc32)C1=O)Nc1ccc(Cl)cc1F (configuration not stated),0.9,-8.6,12.4,-15.0,5.5,0.9
CCCN1C2CCCC1CC(NC(=O)c1ccccc1Br)C2 (configuration not stated),-8.7,0.1,-20.9,47.0*,-8.3,-0.1
C#CCSc1nc(-c2cccs2)ccc1C#N,-4.9,-2.5,-8.2,6.1,4.5,-0.2
C=CCOC(=O)C1=C(C)OC(N)=C(C#N)C1c1ccccc1F (configuration not stated),-5.5,-9.8,4.6,-4.9,-7.2,-0.7
O=C(COc1ccc(S(=O)(=O)N2CCOCC2)cc1)Nc1ccc(Br)cc1,-0.6,-4.7,-0.2,-1.3,9.6,6.0
Cc1ccc(S(=O)(=O)N(C)C[C@@H]2OCc3cn(nn3)CCCC(=O)N([C@@H](C)CO)C[C@H]2C)cc1,-0.3,-6.5,25.2*,-27.6,5.3,0.1
CCCN(CC1CC1)C(=O)COC(=O)c1ccc(CNS(=O)(=O)c2ccc(F)c(Cl)c2)cc1,-6.3,-2.4,-17.0,2.3,11.7,3.7
Cc1ccc(S(=O)(=O)N2CCC(c3nnc(SCCN4CCCC4)n3C)CC2)cc1,-10.8,-3.7,-22.5,25.6*,14.7,0.7
CC[C@]12c3[nH]c4cc(CCC(=O)N(C)C)ccc4c3CCN1C(=O)[C@@H](CC(=O)NCc1cccc(C(F)(F)F)c1)C[C@@H]2C(=O)N1CCN(C(=O)C2CC2)CC1,-11.0,-8.7,6.9,-13.9,13.9,0.0
CCOc1ccc(N(CC(=O)NC2CCCCC2)C(=O)CCCC(=O)Nc2ccccn2)cc1,0.1,0.6,15.0,-14.1,1.5,-0.4
Cc1cccc(CCN2C(Nc3ccccc3)=NC[C@@H]2CC(C)C)c1,52.9*,37.0*,-36.4,57.1*,-22.4,64.3*
CCc1c(O)nc(SCC(=O)Nc2ccccc2)n(-c2ccccc2C)c1=O,6.5,-1.0,28.6*,-27.5,5.9,0.1
O=C(C[n+]1cccc(O)c1)NCc1ccc(Cl)cc1,-0.7,6.7,16.4,-10.9,9.2,-0.5
CC(C)C[C@@H](NC(=O)C1CCC(CNC(=O)[C@@H]2CCCN2C(=O)OC(C)(C)C)CC1)C(=O)O (some centres not stated),-0.3,6.0,-8.4,100.8*,-10.6,-0.2
COCc1cc(CN2CCCC(C(=O)c3cccc(C(F)(F)F)c3)C2)ccc1OC (configuration not stated),-11.7,-9.2,-30.6,43.5*,13.6,2.5
N[C@@H](C(=O)N[C@@H]1C(=O)N2C(C(=O)O)=C(Cl)CS[C@H]12)c1ccccc1,17.7*,-0.5,-2.8,-27.7,11.8,0.8
CCN(CC)CCOC(=O)c1ccc(NC(=O)C2(c3ccccc3)CCCC2)cc1,-4.7,-1.2,-19.4,46.3*,18.6,1.9
CC(OC(=O)C1CCN(c2ccc(C(F)(F)F)cn2)CC1)C(=O)Nc1cccc([N+](=O)[O-])c1 (configuration not stated),-3.0,-9.3,-14.4,17.6,-9.9,5.2
SMILES,M1 ag,CHO-K1 Ca antag,CHRM1 PAM,M1 antag,M1 PAM parental,M1 ag parental
O=C(C1COc2ccccc2O1)N1CCCCC1 (configuration not stated),-1.5,23.9*,-11.8,29.3,-19.5,-0.6
CC(=O)c1sc(NC(=O)C2(F)C(F)(F)C(F)(F)C(F)(F)C(F)(F)C2(F)F)nc1C,3.4,25.6*,-6.3,11.1,1.9,12.6
CCOC(=O)CN(C(=O)CNC(=O)c1ccco1)C(C(=O)NC1CCCC1)c1ccccc1OCC (configuration not stated),-3.2,-0.7,7.3,-2.5,14.2,1.6
CC(NC1CCN(Cc2ccccc2)CC1)c1ccc(F)cc1 (configuration not stated),-10.5,-4.5,-20.4,34.4*,4.7,0.6
Cc1cccc(NC(=S)N2CCC(NC(=O)c3cccc(F)c3)CC2)c1,-2.3,-14.4,16.9,-12.9,15.1,-0.5
COC(=O)c1nccc2c1[nH]c1ccccc12,-2.6,1.8,5.6,-8.1,8.4,0.4
Cc1ccc(-c2noc(CNS(=O)(=O)c3ccccc3)n2)cc1,-3.9,-2.5,-3.3,5.8,-7.7,1.1
COc1ccc(C(CNc2ccc(S(=O)(=O)N3CCCC3)cc2[N+](=O)[O-])N2CCCC2)cc1 (configuration not stated),-9.9,6.1,-28.2,74.7*,11.4,1.9
CCOc1ccc(N=C(/C(C(=O)C(=O)N2CCOCC2)=C(\O)c2ccccc2)c2ccccc2)cc1,-5.0,-8.5,-0.4,-2.4,27.5,0.4
O=C(O)CC(NS(=O)(=O)Cc1ccccc1)c1cccc([N+](=O)[O-])c1 (configuration not stated),-1.7,-11.8,7.7,-8.0,7.8,0.9
C[C@H](CO)N1C[C@H](C)[C@@H](CN(C)S(=O)(=O)c2ccccc2)Oc2ccc(NC(=O)CCC(F)(F)F)cc2C1=O,-10.8,-3.8,-30.9,76.7*,-3.7,-0.3
CC[C@@H](C(=O)[C@@H](C)[C@@H](O)[C@H](C)CCc1ccc(C)c(O)c1C(=O)O)[C@H]1O[C@](CC)([C@H]2CC[C@](O)(CC)[C@H](C)O2)C[C@@H]1C,60.5*,9.7,-19.0,-5.6,-0.8,26.3*
COc1ccc(-n2cc(CNCCCn3ccnc3)c(-c3cccc(F)c3)n2)cc1,-7.4,-9.4,14.2,-11.4,22.5,2.5
Cc1cccc(NC(=O)CSc2nnc(-c3cnccn3)n2Cc2ccco2)c1,-1.6,29.4*,-8.6,17.8,-7.8,-0.6
CC(C)(C)CN1CCC(Oc2cccc(C(=O)NCCCOc3cccnc3)c2)CC1,-4.6,24.4*,-2.6,17.1,-31.8,0.5
